The list is not random: actives were taken first. Their share in the collection is about 1.8%.
SUMO Mot1 rescue: inhibitors of SUMOylation pathway: yeast Mot1-301 growth rescue; S. cerevisiae Mot1-301 growth rescue, ATP luminescence, 38.5C; percent above DMSO median, 100 means doubled; growth rescue, % at 18.8 µM; actives 1% (n = 320,000); AID 2716;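 active means every valid replicate shows activation above 250% relative to neutral control wells; inactive means the rest, any valid replicate at or below 250%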;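 further: OY570 slx delta 5 strain wells were the positive control but not used for scaling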
PolyA inhibitor: blocks polyadenylation in yeast reporter cells; S. cerevisiae SKY197-pL101 polyadenylation reporter, beta-gal luminescence; efflux-impaired pdr1/pdr3 knockout yeast; score 100 = 6 SD above DMSO; activity score, % at 12 µM; actives 0.02% (n = 300,000);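 active means lowest replicate activity score at least 50, where 100 means six control SD above control mean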;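 further: yeast exposed to compound for 9 h at 30 °C; higher score means more reporter readthrough which indicates perturbed polyadenylation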
NALP3 yeast inh: blocks the NALP3 inflammasome reconstituted in yeast; Yeast reconstituted NLRP3/ASC/caspase-1, beta-gal luminescence, 24 h; actives 0.39% (n = 330,000); AID 2825; inhibition, % at 10 µM;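 active means inhibition of 50% or more; inactive means inhibition below 50%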;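 further: plate controls were induced DMSO wells for no effect and uninduced yeast grown without galactose for full effect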
NALP1 inh: NALP1 inhibition | S. cerevisiae NALP1/ASC/caspase-1 growth, X-gal OD620, 72 h | inhibition, % at 10 µM | actives 0.61% (n = 280,000) | AID 2071; in the data active means inhibition mostly above about 24%, no sharp cut-off; inactive means mostly below about 32%
* = called active by the depositor; ? = inconclusive; . = no result shown.

SMILES | SUMO Mot1 rescue | PolyA inhibitor | NALP3 yeast inh | NALP1 inh
COc1ccccc1C(=O)NCC(=O)OCC(=O)c1cccc2ccccc12 | 321.4* | -2.3 | 14.8 | .
Cn1c(CNc2ccc(Cl)cc2)nc2ccccc21 | 448.4 | -4.7 | 0.5 | 16.1
CCN1CC(CN(C)Cc2nc(COc3ccccc3)no2)CC1=O (stereo unspecified) | -7.1 | . | 5.5 | 2.4
COc1cccc(NS(=O)(=O)CC23CCC(CC2=O)C3(C)C)c1 (stereo unspecified) | 198.0 | 5.8 | 1.0 | -3.6
Clc1ccc(Cl)c(OCCCCN2CCCCC2)c1 | -2.4 | -60.8 | 34.1 | 4.2
CCc1ccc(NC(=O)c2ccccc2NC(=O)C2CCCO2)cc1 (stereo unspecified) | -0.8 | -22.7 | -12.6 | 42.8*
N#Cc1ccccc1Cn1cc(/C=C/[N+](=O)[O-])c2ccccc21 | -26.9 | -54.9 | 3.8 | 74.7*
O=C(/C=C/c1ccccc1[N+](=O)[O-])Oc1ccccc1 | -3.9 | -31.0 | 28.5 | 24.5
CCN1CCN(C(c2cccs2)C(C)NC(=S)Nc2cc(C)ccc2C)CC1 (stereo unspecified) | 23.9 | -1.4 | 4.0 | .
OC(CNCCC(c1ccccc1)c1ccccc1)COc1ccccc1 (stereo unspecified) | -19.0 | 10.6 | 22.7 | 33.4*
Cn1c(CCN2CCCCC2)nc2cc(NS(=O)(=O)c3ccccc3)ccc21 | 0.9 | -2.0 | 10.4 | -7.3
CCOc1cc(CNCc2ccncc2)cc(Br)c1OCc1ccc(F)cc1 | -6.2 | 17.0 | 42.9 | 51.3*
C(=N\N=C\c1ccccc1)/c1ccccc1 | 216.1 | -0.4 | 12.3 | 35.6*
C[C@H]1C(=O)N(C)CCN1C(=O)c1ccccc1OC1CCN(S(C)(=O)=O)CC1 | -22.9 | -0.3 | -0.4 | 24.0*
c1ccc(N2CCN(c3ncccn3)CC2)cc1 | 9.3 | -20.2 | 45.7 | 26.5*
CCNC(=O)/C(C#N)=C/c1c(N2CCN(c3ccccc3)CC2)nc2ccccn2c1=O | 7.4 | -6.7 | 7.0 | 7.6
CCOc1ccc2[nH]c(C(=O)N/N=C/c3ccccc3OC)cc2c1 | -6.4 | 9.0 | 18.6 | -2.7
CC(C)c1ccc(OCCCCN2CCCCC2)cc1 | 351.6* | -13.4 | 9.3 | 8.5
CCN(CC)CCn1c(NCc2ccccn2)nc2ccccc21 | -1.0 | -12.4 | 5.2 | 42.1*
CN(C)CCCNc1cc(C(C)(C)C)nc2c(-c3ccccc3)cnn12 | 267.3* | -7.0 | -3.5 | 6.4
O=C(O)c1ccccc1SC1CC(=O)N(c2ccccc2)C1=O (stereo unspecified) | -8.8 | -8.4 | 17.8 | 56.9*
CC(C)(C)c1cc(CCC(=O)NCC2CCCO2)cc(C(C)(C)C)c1O (stereo unspecified) | 298.0* | -1.6 | 5.2 | 9.6
CCOc1ccc(NC(=O)C(=O)N/N=C\c2ccc(CNS(=O)(=O)c3ccccc3)o2)cc1 | 13.1 | 10.9 | 16.3 | 13.3
COc1ccc(N/C=C(\C#N)S(=O)(=O)c2ccc(OC)cc2)cc1 | 25.7 | -18.8 | 4.0 | 19.5
CCC(C)c1ccc(O)c(NC(=O)c2cccnc2)c1 (stereo unspecified) | 390.2* | ? | -2.9 | 32.9
SMILES | SUMO Mot1 rescue | PolyA inhibitor | NALP3 yeast inh | NALP1 inh
O=C(CCc1nc2ccccc2[nH]c1=O)OCC(=O)c1cccc2ccccc12 | . | . | . | 36.1*
Cc1ccccc1OCCC(=O)NCCc1ccc(S(N)(=O)=O)cc1 | 28.2 | 9.7 | 11.7 | 15.9
CC(C)(C)OC(=O)N[C@@H](Cc1ccccc1)c1nnc(S(=O)(=O)Cc2cccc(F)c2)o1 | 274.6* | -31.3 | 13.3 | -0.7
CCN(C(=O)CSc1n[nH]c(-c2ccccc2)n1)c1c(N)n(Cc2ccccc2)c(=O)[nH]c1=O | -8.1 | . | 19.4 | .
COC(=O)CCC(=O)N1CCCC(N2CCN(c3ccc(OC)cc3)CC2)C1 (stereo unspecified) | -7.2 | 2.7 | 10.1 | 13.4
Oc1cccnc1Sc1cccc(C(F)(F)F)c1 | -11.0 | -13.4 | -22.1 | .
CCn1cc(CCC(=O)NCc2ccccc2OC)c2ccccc21 | 6.7 | -4.9 | 10.2 | 17.7
CCOC(=O)c1c(C)[nH]c(C)c1C(=O)CSc1nc2ccccc2[nH]1 | 452.6* | -3.2 | 16.2 | 27.5
c1ccc(COc2ccc(OCCN3CCCCC3)cc2)cc1 | 445.5* | -3.8 | 23.0 | 54.2
Cn1c(=O)c2c(-c3ccccc3)n(Cc3cccnc3)cc2n(C)c1=O | 290.1* | -3.5 | -1.9 | 4.7
CC(C)(C)NC(=O)NC(=O)COC(=O)CNC(=O)C1CCCCC1 | 2.9 | 0.7 | 13.2 | 20.2
COC(=O)/C(C#N)=C/c1c(N2CCN(c3ccc(OC)cc3)CC2)nc2c(C)cccn2c1=O | 21.2 | -16.6 | 15.3 | 25.6
Cc1csc(=O)n1CC(=O)Nc1nc2ccccc2s1 | 320.6* | . | 2.4 | .

High-throughput results from PubChem BioAssay.
